PubChem BioAssay (NCATS)
Inconclusive results are not listed. Calls of active or inactive are those of the source. Unless noted, calls follow the shape of the full dose curve.

What was measured:
[1] = Cell Viability - BJ (AID 421); settings: BJ fibroblast viability, qHTS;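 also: potency is read from the fitted curve at half-maximal effect; cells exposed to compound for 40 hours at 37 °C before readout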
Summary of the method: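 Cytotoxicity in human BJ foreskin fibroblasts is scored as loss of cellular ATP after a 40-hour exposure, measured by luciferase luminescence. Controls are DMSO and 100 uM tamoxifen.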

[2] = Cell Viability - Jurkat (AID 426;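 active = dose-dependent loss of cell ATP signal giving a full or clear fitted curve, ranked by lower potency value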;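 also: potency is read from the fitted curve at half-maximal effect; cells exposed to compound for 40 hours at 37 °C before ATP read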); settings: qHTS
Summary of the method: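 Seed 5000 Jurkat E6-1 cells/well; add compound; incubate 40 hr at 37 °C; add CellTiter-Glo; wait 20 min at room temperature; read luminescence. Fit concentration-response with Hill equation for AC50.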

[3] = Cell Viability - Hek293 (AID 427;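 active = compounds whose dose-response curve shows a full or clear partial loss of cell viability, called from curve shape rather than a numeric limit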;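 also: potency is read from the fitted curve at half-maximal effect; cells exposed to compound for 40 hours at 37 °C before reading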); settings: qHTS
Summary of the method: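 qHTS, human embryonic kidney (adenovirus-transformed) cells; 40 hr cpd, 37 °C; CellTiter-Glo ATP luminescence. Norm: DMSO = 0, 100 uM tamoxifen = 100% inhibition. Hill-fit AC50.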

[4] = Cell Viability - HepG2 (AID 433); settings: qHTS;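 also: potency is read from the fitted curve at half-maximal effect; cells exposed to compound for 40 hours; potency for ATP loss meaning cytotoxicity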
Summary of the method: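 In this qHTS format, a 40 h, 37 °C compound incubation of HepG2 cells in complete medium precedes a 20 min CellTiter-Glo step at room temperature. Tamoxifen and doxorubicin serve as positive controls; Hill-equation fits yield AC50.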

[5] = Cell Viability - MRC5 (AID 434); settings: MRC5 lung fibroblast viability, qHTS;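 also: potency is read from the fitted curve at half-maximal effect; cells exposed to compound for 40 hours at 37 °C; potency reflects cytotoxicity seen as loss of intracellular ATP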
Summary of the method: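 MRC5 normal human lung fibroblasts (1500/well) were treated with compounds for 40 hr at 37 °C in complete medium, and viable cells were measured as intracellular ATP by CellTiter-Glo luminescence. AC50 came from Hill fits, normalized to DMSO and 100 uM tamoxifen.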

[6] = Cell Viability - SK-N-SH (AID 435); settings: SK-N-SH neuroblastoma cell viability qHTS;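 also: potency is read from the fitted curve at half-maximal effect; compound exposure lasted 40 h at 37 °C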
Summary of the method: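 Human neuroblastoma line, 40 h exposure at 37 °C, ATP quantified via luciferase luminescence; DMSO and 100 uM tamoxifen define 0 and 100% inhibition for AC50 fitting.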

[7] = target: Mitogen-activated protein kinase 10 (Mus musculus) (UniProt Q61831); test: JNK3 AlphaScreen Assay (AID 530; active = well fitted curve in either direction with a large enough effect, not every such curve was filed as active;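 also: kinase came from lysate of stimulated human HepG2 cells; signal reports phosphorylation of biotinylated GST-cJun 1-79 at Ser73 with 10 µM ATP; % is scaled to controls: 0 for no effect and ±100 for the full control effect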); settings: JNK3 lysate, c-Jun phosphorylation; series mostly up to 57.1 µM
Summary of the method: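 JNK3 came from HepG2 lysates pre-activated with IL-1beta and TNF-alpha and phosphorylated biotinylated GST-cJun (1-79) at 10 uM ATP, pH 7.6, room temperature. Compounds were titrated. AlphaScreen signal used anti-phospho-cJun (Ser73) antibody.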

[8] = Cell Viability - N2a (AID 540; active = well fitted curve in the direction sought with a large enough effect; an effect the other way counts as inactive or inconclusive;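 also: plate controls were DMSO alone for no effect and tamoxifen control for full effect; nearly all actives have a fitted effect of over 45% in size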); settings: N2a mouse neuroblastoma cell viability; activity change, negative = cytotoxicity: at 92.2 µM (top of the series)
Summary of the method: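 First, 1500 N2a cells per well incubate 5 hr at 37 °C; next, compounds are added and incubated 40 hr at 37 °C; finally CellTiter-Glo is added and luminescence read after 20 min, with AC50 derived by Hill modeling.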

[9] = Cell Viability - HUV-EC-C (AID 542; active = well fitted curve in the direction sought with a large enough effect; an effect the other way counts as inactive or inconclusive;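 also: cells exposed to compound for 40 hours; % is scaled to controls: 0 for no effect and ±100 for the full control effect; nearly all actives have a fitted effect of over 35% in size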); settings: HUV-EC-C endothelial cell viability, qHTS; series mostly up to 92.2 µM
Summary of the method: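 Decrease in cellular ATP, quantified by luciferase luminescence, reflects toxicity in normal human vascular endothelial HUV-EC-C cells given compound for 40 hr in complete culture medium. Values are AC50s from concentration-response curves.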

[10] = Cell Viability - NIH 3T3 (AID 541; active = well fitted curve in the direction sought with a large enough effect; an effect the other way counts as inactive or inconclusive;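 also: cells exposed to compound for 40 hours; plate controls were DMSO alone for no effect and tamoxifen positive control for full effect; nearly all actives have a fitted effect of over 25% in size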); settings: NIH 3T3 cell viability, qHTS; activity change, negative = cytotoxicity: at 92.2 µM (top of the series)
Summary of the method: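 AC50 values reflect concentration-dependent loss of intracellular ATP in NIH 3T3 cells after 40 hr treatment in complete culture medium, quantified by luciferase-based luminescence.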

CCN(CC)c1cccc(O)c1
inactive: Potency [1] > 92 µM | Potency [2] > 92 µM | Potency [3] > 92 µM | Potency [4] > 92 µM | Potency [5] > 92 µM | Potency [6] > 92 µM | outcome [7] | activity change, negative = cytotoxicity [8] 0.0315% | Potency [9]

Nc1c(Cl)cc(Cl)cc1Cl
inactive: Potency [1] > 92 µM | Potency [2] > 92 µM | Potency [3] > 92 µM | Potency [4] > 92 µM | Potency [5] > 92 µM | Potency [6] > 92 µM | outcome [7] | activity change, negative = cytotoxicity [8] -11.7% | Potency [10] | Potency [9]

Clc1ccccn1
inactive: Potency [1] > 92 µM | Potency [2] > 92 µM | Potency [3] > 92 µM | Potency [4] > 92 µM | Potency [5] > 92 µM | Potency [6] > 92 µM | outcome [7] | activity change, negative = cytotoxicity [8] -19.1% | Potency [10] | Potency [9]

S=C([S-])NCCNC(=S)[S-].[Zn+2]
inactive: Potency [1] > 92 µM | Potency [2] > 92 µM | Potency [3] > 92 µM | Potency [4] > 92 µM | Potency [5] > 92 µM | outcome [7] | activity change, negative = cytotoxicity [8] -5.49% | Potency [10] | Potency [9]

Cc1ccc(Cl)cc1N
inactive: Potency [1] > 92 µM | Potency [2] > 92 µM | Potency [3] > 92 µM | Potency [4] > 92 µM | Potency [5] > 92 µM | Potency [6] 47.5 µM | outcome [7] | Potency [10] | Potency [9]

CCNc1cc(O)ccc1C
inactive: Potency [1] > 92 µM | Potency [2] > 92 µM | Potency [3] > 92 µM | Potency [4] > 92 µM | Potency [5] > 92 µM | outcome [7] | activity change, negative = cytotoxicity [8] 4.09% | Potency [10] | Potency [9]

c1ccsc1
inactive: Potency [1] > 92 µM | Potency [2] > 92 µM | Potency [3] > 92 µM | Potency [4] > 92 µM | Potency [5] > 92 µM | outcome [7] | activity change, negative = cytotoxicity [8] -9.01% | Potency [10] | Potency [9]

COC(=O)CS
inactive: Potency [1] > 92 µM | Potency [2] > 92 µM | Potency [3] > 92 µM | Potency [4] > 92 µM | Potency [5] > 92 µM | Potency [6] > 92 µM | outcome [7] | Potency [9]

CC(C)=CCC/C(C)=C/C=O
inactive: Potency [1] > 92 µM | Potency [2] > 92 µM | Potency [3] > 92 µM | Potency [4] > 92 µM | Potency [5] > 92 µM | Potency [6] > 92 µM | outcome [7] | Potency [9]

O=C1OC(=O)c2cc([N+](=O)[O-])ccc21
inactive: Potency [1] > 92 µM | Potency [2] > 92 µM | Potency [3] > 92 µM | Potency [4] > 92 µM | Potency [5] > 92 µM | Potency [6] > 92 µM | outcome [7] | Potency [9]

C=CCCCCCC
inactive: Potency [1] > 92 µM | Potency [2] > 92 µM | Potency [3] > 92 µM | Potency [4] > 92 µM | Potency [5] > 92 µM | outcome [7] | activity change, negative = cytotoxicity [8] 6.33% | Potency [10] | Potency [9]

CSc1ccc(C=O)cc1
inactive: Potency [1] > 92 µM | Potency [2] > 92 µM | Potency [3] > 92 µM | Potency [4] > 92 µM | Potency [5] > 92 µM | Potency [6] > 92 µM | outcome [7] | Potency [10] | Potency [9]

CC(=O)c1nccs1
inactive: Potency [1] > 92 µM | Potency [2] > 92 µM | Potency [3] > 92 µM | Potency [4] > 92 µM | Potency [5] > 92 µM | Potency [6] > 92 µM | outcome [7] | Potency [10] | Potency [9]

CCOc1cccc(N)c1
inactive: Potency [1] > 92 µM | Potency [2] > 92 µM | Potency [3] > 92 µM | Potency [4] > 92 µM | Potency [5] > 92 µM | outcome [7] | activity change, negative = cytotoxicity [8] 4.96% | Potency [10] | Potency [9]

O=C1CCC(=O)O1
inactive: Potency [1] > 92 µM | Potency [2] > 92 µM | Potency [3] > 92 µM | Potency [4] > 92 µM | Potency [5] > 92 µM | Potency [6] > 92 µM | outcome [7] | Potency [10] | Potency [9]

CCCCOCCOCCSC#N
inactive: Potency [1] > 92 µM | Potency [2] > 92 µM | Potency [3] > 92 µM | Potency [4] > 92 µM | Potency [5] > 92 µM | outcome [7] | activity change, negative = cytotoxicity [8] 0.328% | Potency [10] | Potency [9]

Nc1ccc([N+](=O)[O-])c(N)c1
inactive: Potency [1] > 92 µM | Potency [2] > 92 µM | Potency [3] > 92 µM | Potency [4] > 92 µM | Potency [5] > 92 µM | Potency [6] > 92 µM | outcome [7] | Potency [10] | Potency [9]

Cc1cc(C)cc(N)c1
inactive: Potency [1] > 92 µM | Potency [2] > 92 µM | Potency [3] > 92 µM | Potency [4] > 92 µM | Potency [5] > 92 µM | Potency [6] > 92 µM | outcome [7] | Potency [10] | Potency [9]
